Test results taken from PubChem BioAssay AID886 (National Center for Advancing Translational Sciences (NCATS), 2007).
“And” between values parts separate entries of the source, which are not always exact repeats. Equal entries are not always repeated. The campaign covered roughly 73,000 compounds. About 2,500 (3.4%) were called active. About 7% were inconclusive and are not listed. Calls follow the shape of the dose curve; as a rule, active = well fitted inhibition curve with a large enough effect; inconclusive = small, poorly fitted or top-dose-only effect; inactive = no such curve, though single readings can be large or run the other way. Only a selection was taken, and actives are over-represented in it overall. A structure can be active in one record and inactive in another.

Biological target: 3-hydroxyacyl-CoA dehydrogenase type-2 (Homo sapiens) (UniProt Q99714)
Assay: qHTS Assay for Inhibitors of HADH2 (Hydroxyacyl-Coenzyme A Dehydrogenase, Type II); also: nearly all actives have a fitted effect of over 60% in size
Conditions: recombinant HADH2, NADH fluorescence, beta-hydroxybutyryl-CoA; series mostly up to 57.1 µM; activity change, negative = inhibition: at the top concentration
Summary of the method: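 E. coli-expressed His-tagged HADH2 tested at 20 nM in alkaline Tris buffer (pH 9.0); oxidation of 90 uM beta-hydroxybutyryl-CoA with 1 mM NAD+ tracked fluorimetrically for 4 min.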
% is scaled to controls: 0 for no effect and ±100 for the full control effect; potency is read from the fitted curve at half-maximal effect.

3-hydroxyacyl-CoA dehydrogenase type-2 (Homo sapiens), sequence (Q99714 whole entry, looked up): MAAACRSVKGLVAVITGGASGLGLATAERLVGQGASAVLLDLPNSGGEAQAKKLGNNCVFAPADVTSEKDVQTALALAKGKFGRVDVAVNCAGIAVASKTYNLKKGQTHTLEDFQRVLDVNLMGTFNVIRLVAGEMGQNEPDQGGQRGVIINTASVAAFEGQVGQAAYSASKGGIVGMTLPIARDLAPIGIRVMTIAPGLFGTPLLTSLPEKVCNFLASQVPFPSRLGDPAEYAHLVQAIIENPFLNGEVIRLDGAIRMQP
3-hydroxyacyl-CoA dehydrogenase type-2 (Homo sapiens), sequence (Q99714 whole entry, looked up): as above

Activity change, negative = inhibition, inactive:
CCCOc1ccc(C2c3c(oc4cc(C)c(C)cc4c3=O)C(=O)N2CCCN2CCOCC2)cc1 (stereo unspecified) -2.03%
O=c1c(-c2ccc(F)cc2)nc2cncnc2n1-c1ccccc1 -15.3%
O=c1[nH]c(=O)c2nc3ccccc3nc2[nH]1 -14%
O=C(NCc1ccccn1)c1cc2ccccc2oc1=O -14.8%
O=C(O)[C@@H]1[C@@H](C(=O)O)[C@]23C[C@@]2(C(=O)O)[C@]2(C(=O)O)CCC3=C3CCCC312 14.2% [at 11.4 µM]
CCCC(Cl)CCCC(Cl)CCC(Cl)CCC(Cl)CCC(Cl)CCCC(Cl)CCC (stereo unspecified) 0.0337%
CC(=NCc1ccco1)C1=C(O)c2ccccc2C1=O -18%
COc1ncc2nc(-c3ccc(Cl)cc3)c(=O)n(-c3ccccc3)c2n1 0.99%
CCn1c(SCC(=O)NCC2CCCO2)nc2cc(S(=O)(=O)N3CCCCC3)ccc21 (stereo unspecified) -5.2%
O=C(Nc1nc(-c2ccc3c(c2)OCO3)cs1)c1ccncc1 1.46%
O=S(=O)(O)CCN1CCOCC1 0.734%
O=c1c2cc3c(=O)n(CC4CCCO4)c(=O)c3cc2c(=O)n1CC1CCCO1 (stereo unspecified) 6.36%
O=C1C(c2ccccn2)=[N+]([O-])c2ccccc21 -27.4%
CCCc1nc2ccccc2c(C(=O)OCc2nnc(-c3cc(OC)c(OC)c(OC)c3)o2)c1CC 11%
Cc1c(C(=O)N2CCOCC2)[nH]c2ccc(OCc3ccccc3)cc12 -11.1%
Nc1cc(=O)nc(SCc2ccccc2)n1Cc1ccco1 -3.38%
O=C(O)COc1c(Cl)cc(Cl)c2cccnc12 7.63% [at 11.4 µM]
C#CCCCCCCCCCCCCCCCC(=O)O -6.22%
c1ccc(Nc2nc(-c3ccncc3)cs2)nc1 4.64%
Cc1cccn2c(=O)c3cc(C(=O)NCc4ccccn4)n(C)c3nc12 27.5%
CN(C)CCCCNC(=O)c1ccc(Cc2nc3ccccc3[nH]2)cc1 7.95%
CN(C)c1ncc2nc(-c3ccc(F)cc3)c(=O)n(Cc3ccc(F)cc3)c2n1 -1.36%
COc1ccccc1N1CCN(CCN2C(=O)c3ccccc3C(C)(C)C2=O)CC1 5.74%
Nc1ccc2c3c(cccc13)C(=O)NC2=O 12.8%
CCOCCCNC(=O)c1c[nH]c2cc(C)ccc2c1=O -1.39%
CS(=O)(=O)Nc1cccc(-c2cncnc2Nc2ccccc2)c1 -11.2%
Cc1cc(N2CCCCC2)nc2ccc(Cc3ccc4nc(N5CCCCC5)cc(C)c4c3)cc12 1.3% [at 11.4 µM]
CO[C@H]1COC(=O)C/C=C\[C@H](C)COC(=O)[C@@H](OCc2ccccc2)/C=C\[C@@H]1C 8.32% [at 11.4 µM]
O=C(NCCc1ccc(Cl)cc1)C1CC(=O)N(C2CCCCC2)C1 (stereo unspecified) 3%
COc1ccc(N)c(OC)c1 -0.0513%
O=C(O)CC(C(=O)O)C(CC(=O)O)C(=O)O (stereo unspecified) 2.27%
CC(=O)Nc1cccc(-c2cnc3ccccc3n2)c1 12.1%
COc1ccccc1-c1nc(NCc2cccs2)c2ccccc2n1 -23.6%
c1ccc2[nH]c(NCCN3CCOCC3)nc2c1 -7.67%
COCCCn1c2nc3ccccc3nc2c2c(=O)n(Cc3ccc(Cl)cc3)c(C)nc21 12%
COC(=O)c1ccc(C(NC(=O)OCc2ccccc2)/C(C)=C/[C@@H](C)C(=O)NCc2cc(C)on2)cc1 (stereo partly specified) 6.01%
C[C@]1(C(=O)NCCc2c[nH]c3ccccc23)C=C[C@@H](Cc2ccccc2)N1C(=O)c1ccccc1 7.45%
CC(=O)Oc1cccc(N2C(=O)C3CC=C(Cl)CC3C2=O)c1 (stereo unspecified) -2.48%
CCOC(=O)c1cc2n(c1N)-c1ccccc1C2=O -21.5%
CC(Sc1nc2ccccc2c(=O)n1Cc1ccco1)C(=O)c1ccccc1 (stereo unspecified) 0.159%
O=C(Cn1c(=O)sc2ccccc21)Nc1nc2c(s1)CCCC2 -1.57%
N#Cc1cc2[nH]c(=O)c(=O)[nH]c2cc1[N+](=O)[O-] -19.4%
CCCC[C@@H]1C[C@H]1C(NC(=O)c1ccco1)c1ccc(C(=O)OC)cc1 (stereo partly specified) -7.3%
COc1ccc(-c2nc3cnc(Oc4ccccc4)nc3n(Cc3cccs3)c2=O)cc1 0.264%
C[C@H](CCC(=O)NCC(=O)O)[C@H]1CC[C@H]2[C@H]3[C@@H](C[C@@H](O)[C@]12C)[C@]1(C)CC[C@H](O)C[C@@H]1C[C@@H]3O 2.57% [at 25.6 µM]
O=c1[nH]c(-c2cccs2)nc2ccccc12 -19.2%
COc1ccc(-n2c(C)nc3c(cnn3-c3ccccc3)c2=O)cc1 -2.25%
C/C(CCN1CCc2nc(-c3ccccc3)c(-c3ccccc3)cc2C1)=N\O[C@@H](C)c1cn([C@@H]2COC[C@@H]2O)nn1 -0.942% [at 11.4 µM]
c1ccc2sc(SCCSc3nc4ccccc4s3)nc2c1 16.5% [at 11.4 µM]
CCOC(=O)N/N=C1/C[C@@H](O)[C@@H](O)[C@@H]2[C@@H]3C(=O)N(CC)C(=O)[C@H]3CC[C@H]12 11.3% [at 11.4 µM]
COc1ccc(-c2nnc(SCC(=O)c3cccs3)o2)c(OC)c1 16.5%
c1ccc(Oc2ccccc2)cc1 4.03%
N=C(CC(=O)Nc1ccccn1)c1ccccc1 6.89% [at 11.4 µM]
Cc1c2c(nc3ccccc13)-c1cccc(=O)n1C2 232%
c1ccc(CSc2nnc(-c3ccco3)n2Cc2ccccc2)cc1 6.77%
CCOc1ccc(-c2nnc3ccc(SC)nn23)cc1 9.93%
Nc1ccccc1N 1.07%
O=C(NCc1ccco1)c1nc2ncccn2n1 -6.29%
COc1ccc(N)c(C)c1 -15.2%
COc1ccc2c(=O)cc(-c3ccccc3)oc2c1O -7.36%
CN1CCN(CC(=O)C23CC4CC(CC(C4)C2)C3)CC1 1.99%
Cc1nnc(SCc2ccc(C(=O)c3ccc(Cl)cc3)o2)n1-c1ccccc1 -28.1%
Cc1cc(C)c2nc3c(c([C@H](O)[C@@H]4CCCCN4)c2c1)CC/C3=C/c1ccc(Cl)cc1 12.8% [at 11.4 µM]
COc1ccc(C(=O)n2nc(-c3ccc(Cl)cc3)nc2N)cc1OC 20%
CC(C)NC(=O)N1CC[C@@]2(CCCN(C(=O)c3cccn3C)C2)C1 6.58%
c1n[nH]c(NCc2ccc3c(c2)OCO3)n1 3.73%
Cn1c(=S)c2[nH]c(SCCCc3ccccc3)nc2n(C)c1=O 7.85% [at 11.4 µM]
C1CCC2OC2C1 (stereo unspecified) -5.38%
CC(=O)OCC1OC(C#CCCCc2ccccc2)C=CC1OC(C)=O (stereo unspecified) -21.4% [at 11.4 µM] and -18.3% [at 11.4 µM]
O=C(c1cc(C(F)(F)F)cc(C(F)(F)F)c1)N1CCC2(CC1)CN(c1ccncc1)C2 -2.98%
O=C(O)/C(=C/c1c(C(=O)O)[nH]c2cc(Cl)cc(Cl)c12)c1ccccc1 -3.85%
COc1ccccc1C(=O)n1nc(-c2ccccc2)nc1N 0.521%
CC(C)C[C@@H](CC(=O)N[C@@H](CCC(=O)O)CC(=O)O)NC(=O)[C@@H]1CCCC[C@H]1NC(=O)C[C@@H](NC(=O)C[C@H](CO)NC(=O)[C@@H]1CCCC[C@H]1N)C(C)C -24.3%
CO/N=C\[C@@H](C)[C@H](OCc1ccccc1)C(C)C 2.33% [at 11.4 µM]
C#CCC(C(=O)OC)(C(=O)OC)C(C[N+](=O)[O-])c1ccccc1 (stereo unspecified) 1.44% [at 11.4 µM]
O=C(CN1CCOCC1)Nc1cc(Cl)ccc1Cl 3.52%
COc1ccc(CCn2c(=N)c(C(=O)NCc3ccco3)cc3c(=O)n4cccc(C)c4nc32)cc1 3.86%
COc1ccccc1CNc1nc(-c2c(C)noc2C)nc2ccccc12 -25.4%

Potency, inactive and 15.8 µM (active):
N#C/C(=C\c1ccc(O)c(O)c1)C(=O)NCc1ccccc1

Potency, active:
CCN(CC)c1ccc2oc(=O)c(C)nc2c1 3.98 µM
Cc1ccc(S(=O)(=O)c2c(N)n(C)c3nc4ccccc4nc23)cc1 31.6 µM
CC[C@@H]1Cc2cc(O)ccc2C2=C1c1ccc(O)cc1C[C@H]2CC 25.1 µM
O=C(CSC1=Nc2ccccc2C2=NC(c3ccccc3)C(=O)N12)NCC1CCCO1 (stereo unspecified) 31.6 µM
CCN1C(=O)/C(=C2/Sc3ccccc3N2CCCS(=O)(=O)O)SC1=S 20 µM
CCOC(=O)c1cc(-c2nnc(-c3cc(OC)c(OC)c(OC)c3)o2)c(C)nc1C 5.01 µM
COC(=O)c1cnn2c(C(F)(F)F)cc(-c3ccco3)nc12 31.6 µM
COc1ccc(CC(=O)Nc2ccc(-c3nnc(-c4ccc(C)cc4)o3)cc2)cc1 0.251 µM
COc1ccc(-n2ncc3c(N4CCc5ccccc54)ncnc32)cc1 31.6 µM
O=c1nc2s/c(=C\c3ccco3)c(=O)n2nc1Cc1ccccc1 7.94 µM
CCOc1ccc2[nH]c(=O)c(C(c3nnnn3CCOC)N3CCOCC3)cc2c1 (stereo unspecified) 25.1 µM
O=c1[nH]c(-c2ccccc2)c(-c2ccccc2)[nH]1 3.16 µM
O=C(Nc1nncs1)c1ccccc1NS(=O)(=O)c1cccs1 31.6 µM
N#Cc1ccccc1-n1c(N)c(C(=O)N2CCCC2)sc1=S 2.51 µM
CN(C)C(=O)/N=N\C(=O)N(C)C 0.631 µM
c1cncc(CNc2ccnc(-c3ccc4c(c3)OCO4)n2)c1 25.1 µM
Cc1cccc(-n2ncc3c(N4CCc5ccccc54)ncnc32)c1 3.16 µM
CC(=O)Nc1ccc(-c2cn3cccnc3n2)cc1 15.8 µM
Nc1ccc(-c2nnc(-c3ccc(-c4ccccc4)cc3)o2)cc1 31.6 µM
CC(=O)Oc1cccc(N2C(=O)CC(Nc3ccc(N4CCOCC4)cc3)C2=O)c1 (stereo unspecified) 15.8 µM
CCCc1[nH]nc2c1C(c1ccc(Br)s1)C(C#N)=C(N)O2 (stereo unspecified) 10 µM

Potency, inactive:
COc1c(C)c2c(c(O)c1C/C=C(\C)CCC(=O)O)C(=O)OC2
